Results as given in PubChem BioAssay AID1159580 (chemical genetic matrix, 2015).
Hit rate of the full screen: of about 5,500 compounds, about 2,000 (36%) were called active. Roughly 18% stayed inconclusive and do not appear here. Cut-off read from the data, not from the text of the source: active = normalized growth mostly below about 0.91 (no sharp cut-off); inconclusive = no clear call, values can overlap the other calls; inactive = mostly above about 0.92. Some of the results follow.

Assay: chemical genetic growth profiling, strain panel (AID 1159580);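 note: tested at 20 µM; growth read once vehicle control cultures reached saturation at 30 °C; 1 = growth at the plate median or of vehicle wells; lower values mean less growth of the strain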
Settings: S. cerevisiae deletion strains, growth OD

Measured: normalized growth

CC1CC(OC(=O)c2ccccc2O)CC(C)(C)C1 (stereo not given)
inactive: locus YAL021C, strain ccr4, hits give low values 0.977 | locus YAL026C, strain drs2, hits give low values 0.989 | locus YAL030W, strain snc1, hits give low values 0.985 | locus YBL061C, strain skt5, hits give low values 0.97 | locus YBR009C, strain hhf1, hits give low values 0.914 | locus YBR023C, strain chs3, hits give low values 0.974 | locus YBR171W, strain sec66, hits give low values 0.987 | locus YBR231C, strain swc5, hits give low values 0.961 | locus YBR279W, strain paf1, hits give low values 0.98 | locus YCL011C, strain gbp2, hits give low values 0.969 | locus YCL016C, strain dcc1, hits give low values 0.991 | locus YCL061C, strain MRC1, hits give low values 0.983 | locus YCL069W, strain vba3, hits give low values 0.987 | locus YCR088W, strain abp1, hits give low values 0.99 | locus YDL005C, strain med2, hits give low values 0.968 | locus YDL040C, strain nat1, hits give low values 0.983 | locus YDR001C, strain nth1, hits give low values 0.984 | locus YDR069C, strain doa4, hits give low values 0.943 | locus YDR137W, strain rgp1, hits give low values 0.922 | locus YDR159W, strain sac3, hits give low values 0.977 | locus YDR195W, strain ref2 0.968 | locus YDR297W, strain sur2, hits give low values 0.973 | locus YDR334W, strain swr1, hits give low values 0.985 | locus YDR335W, strain msn5, hits give low values 0.992 | locus YDR392W, strain spt3, hits give low values 0.89 | locus YEL003W, strain gim4, hits give low values 0.974 | locus YEL037C, strain rad23, hits give low values 0.987 | locus YEL061C, strain CIN8 (second series), hits give low values 0.965 | locus YER015W, strain faa2, hits give low values 0.975 | locus YER016W, strain bim1, hits give low values 0.982 | locus YER111C, strain swi4, hits give low values 0.985 | locus YER155C, strain BEM2 (second series), hits give low values 0.982 | locus YFR010W, strain ubp6, hits give low values 0.971 | locus YGL167C, strain pmr1, hits give low values 0.962 | locus YGL173C, strain kem1, hits give low values 0.967 | locus YGL227W, strain vid30, hits give low values 0.978 | locus YGL240W, strain doc1, hits give low values 0.933 | locus YGL253W, strain hxk2, hits give low values 1 | locus YHR013C, strain ard1, hits give low values 0.865 | locus YHR027C, strain rpn1, hits give low values 0.989 | locus YHR030C, strain SLT2, hits give low values 0.94 | locus YHR079C, strain IRE1, hits give low values 0.958 | locus YHR142W, strain chs7, hits give low values 0.978 | locus YJL092W, strain hpr5, hits give low values 0.985 | locus YJL095W, strain BCK1 (second series), hits give low values 0.993 | locus YJL095W, strain BCK1, hits give low values 1.01 | locus YJL115W, strain asf1, hits give low values 1 | locus YJL129C, strain trk1, hits give low values 0.896 | locus YJL154C, strain vps35, hits give low values 0.987 | locus YJL164C, strain tpk1, hits give low values 0.97 | locus YJL166W, strain qcr8, hits give low values 0.943 | locus YJL187C, strain SWE1, hits give low values 0.974 | locus YJR066W, strain TOR1, hits give low values 0.943 | locus YKL160W, strain elf1, hits give low values 0.993 | locus YKR026C, strain gcn3, hits give low values 0.953 | locus YKR091W, strain srl3, hits give low values 0.981 | locus YLL001W, strain dnm1, hits give low values 1.01 | locus YLL026W, hits give low values 0.98 | locus YLL041C, strain sdh2, hits give low values 0.989 | locus YLR027C, strain aat2, hits give low values 0.972 | locus YLR113W, strain HOG1, hits give low values 1 | locus YLR221C, strain rsa3, hits give low values 0.925 | locus YLR258W, strain gsy2, hits give low values 0.97 | locus YLR262C, strain YPT6 (second series), hits give low values 0.904 | locus YLR320W, strain mms22, hits give low values 0.952 | locus YLR342W, strain FKS1, hits give low values 0.949 | locus YLR357W, strain rsc2, hits give low values 0.975 | locus YLR370C, strain arc18, hits give low values 0.978 | locus YLR384C, strain iki3, hits give low values 0.997 | locus YML120C, strain ndi1, hits give low values 0.987 | locus YMR058W, strain fet3, hits give low values 0.981 | locus YMR125W, strain sto1, hits give low values 0.975 | locus YMR129W, hits give low values 0.998 | locus YMR205C, strain PFK2, hits give low values 0.906 | locus YMR231W, strain pep5, hits give low values 1 | locus YNL071W, strain lat1, hits give low values 0.974 | locus YNL183C, strain NPR1, hits give low values 0.947 | locus YNL209W, strain ssb2, hits give low values 0.983 | locus YNL248C, strain rpa49, hits give low values 0.989 | locus YNL322C, strain KRE1 (second series), hits give low values 0.99 | locus YNR049C, strain mso1, hits give low values 0.982 | locus YOR001W, strain rrp6, hits give low values 0.996 | locus YOR070C, strain gyp1, hits give low values 0.989 | locus YOR080W, strain dia2, hits give low values 0.968 | locus YOR083W, strain WHI5, hits give low values 1 | locus YOR106W, strain vam3, hits give low values 0.951 | locus YOR231W, strain MKK1, hits give low values 0.958 | locus YOR265W, strain rbl2, hits give low values 0.989 | locus YOR270C, strain vph1, hits give low values 0.977 | locus YOR290C, strain snf2, hits give low values 0.915 | locus YPL051W, strain arl3, hits give low values 1.01 | locus YPL078C, strain atp4, hits give low values 0.995 | locus YPL106C, strain sse1, hits give low values 0.974 | locus YPL240C, strain hsp82, hits give low values 0.958 | locus YPL256C, strain CLN2, hits give low values 0.94
